# Hits are enriched below; roughly 8.3% of the tested compounds scored in any of these assays.
# RORgamma inh: inhibitors of mouse ROR gamma transcriptional activity; P51450; Drosophila S2 Gal4-RORgamma UAS-luciferase reporter, 20 h; Potency, µM (top dose mostly 53.6 µM), without a hit: at the highest dose activity change, negative = inhibition, hits mostly inhibitors; 310,000 compounds, 5.4% hits; also: potency is read from the fitted curve at half-maximal effect; % is scaled to controls: 0 for no effect and ±100 for the full control effect; nearly all actives have a fitted effect of over 60% in size
# Target sequence (P51450 whole entry, looked up, the tested form may be a part): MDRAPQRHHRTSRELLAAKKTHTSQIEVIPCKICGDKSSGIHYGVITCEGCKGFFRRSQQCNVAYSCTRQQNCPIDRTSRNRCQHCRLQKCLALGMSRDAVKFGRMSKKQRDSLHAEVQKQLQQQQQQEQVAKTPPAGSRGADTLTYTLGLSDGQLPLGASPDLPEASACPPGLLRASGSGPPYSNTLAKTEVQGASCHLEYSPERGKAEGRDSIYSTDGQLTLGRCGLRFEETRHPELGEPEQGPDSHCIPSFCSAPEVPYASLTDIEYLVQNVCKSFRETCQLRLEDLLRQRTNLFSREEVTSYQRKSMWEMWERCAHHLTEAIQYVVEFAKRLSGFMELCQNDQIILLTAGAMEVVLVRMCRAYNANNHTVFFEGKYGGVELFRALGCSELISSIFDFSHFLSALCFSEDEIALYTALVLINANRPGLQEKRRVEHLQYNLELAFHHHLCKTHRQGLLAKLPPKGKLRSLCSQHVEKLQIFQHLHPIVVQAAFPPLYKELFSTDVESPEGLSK
#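 Stably transfected Drosophila Schneider cells are the test system, with ROR gamma fused to Gal4 and luciferase under UAS control; luminescence is read after 20 hr of 700 uM copper sulfate induction at ambient temperature.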
# VP16 counter: inhibits Gal4-VP16 luciferase reporter, ROR gamma counter-screen; Potency, µM (doses to about 53.6 µM), without a hit: top-dose activity, negative = inhibition, usual class: inhibitors; Drosophila S2 Gal4-VP16 UAS-luciferase, luminescence, 20 h; 310,000 compounds, 3.5% hits;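 also: Gal4-VP16 expression switched on by copper sulfate through the metallothionein promoter; potency is read from the fitted curve at half-maximal effect; % is scaled to controls: 0 for no effect and ±100 for the full control effect; nearly all actives have a fitted effect of over 50% in size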
# MCF10A rereplic: DNA re-replication induction in MCF 10a cells | MCF 10A DNA re-replication, Hoechst nuclear intensity, 48 h | Potency, µM (top dose mostly 46.1 µM), inactives show top-dose activity, positive = re-replication, usual class: activators | 350,000 compounds, 2.9% hits | AID 624296; also: potency is read from the fitted curve at half-maximal effect; % of control where 0% means no effect; nearly all actives have a fitted effect of over 50% in size
# Giardia killer: kills Giardia lamblia | 340,000 compounds, 0.15% hits | activity change, % at 7.66 µM, hits read low | Giardia lamblia trophozoite viability | AID 540267; in the data active = activity change below about -80%; inconclusive = between about -30% and that limit;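 also: parasites exposed to compound for two days anaerobically before the ATP read; % is scaled to controls: 0 for no effect and ±100 for the full control effect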
#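 Compounds were tested on trophozoites seeded at 100 cells/well and held 48 hrs at 37 deg C anaerobically. An ATP-based luminescent kit measured the remaining live cells.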
# Chronic BCR inh: blocks chronic active B-cell receptor signaling. ABC-DLBCL IkBa-CBG/CBR reporter, luminescence ratio, 4 h. Potency, µM (titrated, usually from 46.1 µM), for the others: top-dose activity change, negative = inhibition, most hits filed as inhibitors. 340,000 compounds, 0.05% hits. AID 493014; active = well fitted inhibition curve with a large enough effect in the signal ratio, with a control signal flat, not every such curve was filed as active; inconclusive = small, poorly fitted or top-dose-only effect, or effect the other way, or a change in a side signal; the % refers to the signal ratio;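 also: potency is read from the fitted curve at half-maximal effect; plate controls were basal doxycycline-induced cells for no effect and cells given 10 µM MG132 for full effect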
#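 TMD8 ABC-DLBCL cells carrying doxycycline-inducible green luciferase fused to IkappaBalpha plus unfused red luciferase were exposed to compounds (up to 46 uM) for 4 hrs at 37C. Activity came from the overlap-corrected green/red luminescence ratio.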
# SW480 rerep: inducers of DNA re-replication in SW480 colon cancer cells. Potency, µM (highest dose often 46.1 µM), for inactives: at the highest dose re-replication activation, hits mostly activators. AID 624297. 340,000 compounds, 1.8% hits. SW480 DNA re-replication, Hoechst DNA content imaging, 48 h; also: potency is read from the fitted curve at half-maximal effect; % of control where 0% means no effect; nearly all actives have a fitted effect of over 55% in size
#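 DNA re-replication was detected as more nuclei of elevated Hoechst intensity after 48 hr exposure to compound (23 nL pinned per well of 250 cells).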
# Active calls of the source: *; ? = inconclusive; nt = no result given; [ ] = another dose, or the depositor's remark. Unless noted, calls follow the shape of the dose curve; as a rule, active = well fitted curve in the direction sought with a large enough effect; inconclusive = small, poorly fitted or top-dose-only effect, or another doubt; inactive = no such curve, though single readings can be large; an effect the other way counts as inactive or inconclusive.
SMILES,RORgamma inh,VP16 counter,MCF10A rereplic,Giardia killer,Chronic BCR inh,SW480 rerep
COc1cc(NC(=O)COc2ccc(Cl)cc2)ccc1-c1cc2ccccc2oc1=O,12%,12%,7.3µM*,10,-10%,?
Cc1cc2oc(=O)cc(CN(C)Cc3ccccc3)c2cc1C(C)C,13%,2%,15µM*,17,0%,?
CCN(CC)P(=O)(Nc1cccc(C(F)(F)F)c1)c1ccc(N(C)C)cc1NC(=O)c1ccco1 (stereo not drawn),41%,-11%,0.82µM*,6,1%,-1%
COc1cc(/C=C2\CCCc3c2nc2ccccc2c3C(=O)O)cc(OC)c1O,-5%,-9%,-2%,-6,0%,26µM*
O=C(CSc1nnnn1C1CCCCC1)Nc1ccccc1F,28%,-23%,2%,-2,-11%,1%
Cc1cc(C(=O)N2CC=C(c3ccccc3)CC2)c2ccccc2n1,nt,nt,?,3,?,1.3µM*
COc1ccc(-c2cc(C(F)(F)F)nc(S(=O)(=O)CCCC(=O)Nc3cccnc3Cl)n2)cc1OC,1.6µM*,?,12µM*,-18,?,3%
COc1ccc(-n2c(=O)[nH]cc(C(=O)Nc3ccc4c(c3)OCO4)c2=O)cc1OC,-9%,-2%,-3%,-14,-10%,-5%
CCc1c(C)[nH]n(-c2nc(-c3cccc([N+](=O)[O-])c3)cs2)c1=O,10µM*,?,-3%,21,?,-5%
Cn1cc(NC(=O)Nc2ccc(C(F)(F)F)cc2)c(C(F)(F)F)n1,33%,-4%,?,-5,-1%,-3%
O=c1c2cc(Br)ccc2[nH]c(=S)n1Cc1cccnc1,1.1µM*,?,20%,12,2%,2%
Cc1ccsc1/C=N/N=C/c1sccc1C,-26%,9%,-1%,11,-17%,5%
Oc1c(Cl)cc(Cl)cc1C=Nc1ccccc1N1CCCC1,16µM*,?,nt,nt,4%,nt
Cc1cc(-n2c(C)c3c(C)nnc(C)c3c2C)ccc1N,1%,-17%,21µM*,36,9%,?
Cc1ccc(OCC(=O)Nc2ccc(N3CCN(S(C)(=O)=O)CC3)cc2)cc1C,2%,1%,11%,13,-2%,-3%
COCOc1c2c(c(OCOC)c3c(OCOC)cccc13)/C(=N/N[S+](=O)([O-])c1ccc(C)cc1)C1=C2CCCC1,-13%,1%,nt,nt,nt,nt
Cc1cc2nc(CS(=O)(=O)c3ccccc3)cc(=O)n2[nH]1,-11%,-9%,2%,-19,-3%,2%
Cc1cc(OCC(=O)Nc2ccccc2F)nc(C(C)C)n1,4%,2%,-2%,12,1%,-4%
COc1ccc(-n2c(=S)[nH]c3cc(C(=O)NCc4ccc(F)cc4)ccc3c2=O)c(OC)c1,?,?,2%,8,8%,2%
CCC1CCCCN1C(=S)NC(=O)c1cccs1 (stereo not drawn),0.71µM*,1.1µM*,?,-14,?,-5%
N[C@H](Cc1ccc(O)c(O)c1)C(=O)O,1%[10 µM],-7%,-6%,nt,nt,-16%
Cc1ccc(C(=O)NC(=S)N2CC(C)OC(C)C2)cc1[N+](=O)[O-] (stereo not drawn),0.4µM*,0.71µM*,-2%,4,0%,?
Nc1nc(N)c(N=O)c(OCC2CCCCC2)n1,?,?,?,-6,?,11%
CCCC(C(=O)NCC1CCCO1)N(Cc1ccccc1)C(=O)CNS(=O)(=O)c1ccccc1 (stereo not drawn),33%,-6%,?,-7,3%,-2%
CCNc1nc(NCC)nc(N/N=C/c2ccccc2)n1,14µM*,-10%,-4%,-8,-3%,-3%
SMILES,RORgamma inh,VP16 counter,MCF10A rereplic,Giardia killer,Chronic BCR inh,SW480 rerep
COc1ccccc1C1CC(=O)Oc2cc3c(cc21)OCO3 (stereo not drawn),11%,1%,nt,nt,nt,nt
Cc1ccc(C(=O)/C=C\C(=O)c2ccc(C)cc2)cc1,-94%,10µM*,?,-3,?,?
Cc1cccc(N2CCN(C(=O)c3ccc(Cl)c(S(=O)(=O)NCc4ccco4)c3)CC2)c1C,?,7%,16µM*,-23,-19%,?
O=C(/C=C/c1ccco1)NCC1COc2ccccc2O1 (stereo not drawn),3%,11µM*,14%,21,16%,24%
O=C(NCc1ccc2c(c1)CCN2C(=O)c1ccncc1)c1ccc(Cl)cc1,nt,nt,nt,nt,7%,nt
O=C(Nc1ccc(Cl)cc1)N1CCCN(Cc2ccc(F)cc2)C1,-24%,-4%,21µM*,4,?,?
O=C(Cc1ccccc1F)N1CCN(S(=O)(=O)c2ccc(Cl)cc2)CC1,nt,nt,16µM*,-11,0%,?
[O-]/C(=C(\C(=S)NCc1ccco1)[n+]1ccccc1)c1ccccc1Br,22µM*,10%,1%,-1,1%,-1%
COc1ccc2c(c1)c(=O)oc1cc(OCC(=O)NC3CCCCC3)ccc12,1%,-11%,10µM*,-5,1%,-1%
CN1C(=O)N(C)C2(c3ccccc3)NC(=O)NC12c1ccccc1 (stereo not drawn),10%,-5%,10%,-3,-1%,0%
N#Cc1nc(COc2ccccc2F)oc1NCCc1ccccc1,?,17%,23µM*,0,11%,5%
CCOc1ccccc1N1CC(C(=O)Nc2ccc(S(=O)(=O)N3CCCCC3)cc2)CC1=O (stereo not drawn),nt,nt,?,5,3%,12%
CCc1ccc(N(C(=O)c2snc(C(N)=O)c2N)C(C(=O)NCC2CCCO2)c2cccs2)cc1 (stereo not drawn),38%,-6%,18µM*,5,-2%,?
CC(=O)N1CCN(c2ccc(Oc3ccc([N+](=O)[O-])c(C(F)(F)F)c3)cc2)CC1,?,7.1µM*,?,-12,-2%,8%
CC(CCc1ccccc1)NC(=O)CN1CCN(c2ccc(O)cc2)CC1 (stereo not drawn),-26%,5%,?,12,?,13%
CC(=O)N1CCc2cc(Br)cc(S(=O)(=O)CCC(=O)N3CCN(c4ccccn4)CC3)c21,2%,-4%,?,28,?,15%
Clc1ccc(-c2c[n+](Cc3cccc(Cl)c3)c3n2CCC3)cc1,?,-9%,17%,7,?,10%
Fc1ccc(-c2cn3cc(C(F)(F)F)cc(Cl)c3n2)cc1,-15%,-18%,?,-2,?,?
CC(=O)Nc1ccc(NC(=O)C(C)Sc2nnc(C3CC3)n2-c2ccccc2)cc1 (stereo not drawn),nt,nt,-3%,0,-1%,-11%
CCOC(=O)c1ccc(Nc2ncnc3c2cnn3-c2cccc(Cl)c2)cc1,nt,nt,nt,nt,8%,nt
CCOC(=O)c1cnc(SC)nc1Sc1ccccc1Cl,-12%,-6%,?,-20,?,-5%
COc1ccc(-c2cc(-c3ccccc3)c(C#N)c(S(C)(=O)=O)n2)cc1,?,-28%,?,20,?,?
COC(=O)C(C(C)=O)C(NC(=O)OC(C)(C)C)c1ccccc1 (stereo not drawn),17%,1%,nt,nt,nt,nt
